Holding throughout (experiment): Cytotoxic Profiling of Annotated Libraries Using Quantitative High-Throughput Screening (AID 1296008); note: nearly all actives have a fitted effect of over 60% in size
What all share (details): Five cell lines viability, CellTiter-Glo ATP luminescence, 48-72 h; max response: hits give low values
Background: In ATP-based viability assays light output follows the ATP content of the culture.

One test has as its system CRL-7250. Put shortly: (§1)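 Cytotoxicity was measured as CellTiter-Glo ATP luminescence, read after 10 min at room temperature. Compound treatment of the cells lasted 48 or 72 hr at 37 degrees Celsius in a qHTS format.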
The subject of the next test is HaCat. The essentials:
as §1

The subject of another test is KB-3-1. Put shortly:
as §1

The next test has as its system NIH3T3. The essentials:
as §1

Inconclusive results are not listed. Unmarked numbers belong to inactive results. Active and inactive are the calls of the source. Calls come from the whole dose curve; as a rule, active = well fitted inhibition curve with a large enough effect; inconclusive = small, poorly fitted or top-dose-only effect; inactive = flat fitted curve, though single readings scatter.
% is set by controls: 0 for no effect and ±100 for the full control effect; potency is the fitted concentration of half-maximal effect.

For `CCOC(=O)c1cnn(-c2ccccc2)c1NC(=O)c1cc2nc(-c3ccco3)cc(C(F)(F)Cl)n2n1`, the max response in the test with CRL-7250 was -4.16%; in the test on HaCat, 3.78%; in the test on KB-3-1 it was 6.18%.
`CC(=O)O[C@H]1CC(C)(C)CC2[C@]13CO[C@@]21CCC2[C@@]4(C)CC[C@H](O[C@@H]5OC[C@H](O[C@@H]6O[C@H](CO)[C@@H](O)[C@H](O)[C@H]6O[C@@H]6OC[C@@H](O[C@@H]7O[C@H](CO)[C@@H](O)[C@H](O)[C@H]7O)[C@H](O)[C@H]6O)[C@H](O)[C@H]5O[C@@H]5O[C@H](CO)[C@@H](O)[C@H](O)[C@H]5O)[C@@](C)(CO)C4CC[C@@]2(C)[C@]1(C)C[C@H]3O` (some centres not stated): the Potency in the test on CRL-7250 is 2.19 µM (active). Further, the max response is 2.18% in the test with HaCat and -6.99% in the test on KB-3-1.
Turning to `O=C(Nc1ccc(-c2ccc(Cl)c(Cl)c2)cc1)C1=C(O)c2ccccc2S(=O)(=O)N1`, in the test on CRL-7250, the call was inactive. Moreover, the max response was -6.44% in the test on HaCat and -12.4% in the test on KB-3-1.
Take `CC1(C)CC[C@]2(C(=O)O)CC[C@]3(C)C(=CCC4[C@@]5(C)C[C@@H](O)[C@H](O)C(CO)(CO)C5CC[C@]43C)C2[C@@H]1O` (some centres not stated): the Potency is 7.96 µM (active) in the test on CRL-7250 and 10 µM (active) in the test with KB-3-1. The max response in the test with HaCat is -58.7%; in the test on NIH3T3, -1.94%.
Consider `C=C[C@](C)(O)CC[C@H]1C(C)=CC(=O)[C@H]2C(C)(C)CCC[C@]12C`, for which the max response in the test with CRL-7250 was -9.12%; with HaCat it was 1.13%; in the test on KB-3-1 it was -5.31%; in the test with NIH3T3 it was 0.554%.
Regarding `COC1CC(=O)C23C(=O)NC(CC(C)C)C2C(C)C(C)=CC3/C=C(\C)CCCC1O` (configuration not stated), the max response in the test on CRL-7250 is -6.23%; with HaCat, 3.61%; in the test on KB-3-1, 1.14%; with NIH3T3, -14.9%.
Regarding `Cc1cnn(-c2ccccc2)c1NC(=O)COCc1ccccc1`, the max response in the test on CRL-7250 was -16.8%; with HaCat, 3.62%; in the test with KB-3-1 it was 3.83%.
Turning to `CC(C)(C)C1CCN(C(=O)n2ncc(C(O)(c3ccccc3)c3ccccc3)n2)CC1`, in the test on CRL-7250, the molecule was classed as inactive. Besides, the max response in the test with HaCat is -7.63%; in the test on KB-3-1, -15.2%.
Regarding `CCCCCc1ccc(/C=C/C(=O)Nc2cc(Cl)ccc2C(=O)O)cc1`, the max response with CRL-7250 is -6.38%; in the test with HaCat, -35.2%; with KB-3-1 it was -3.71%.
Regarding `COc1ccccc1C(=O)Nc1cccc(NC(=O)c2cccc(C)c2)c1`, the max response with CRL-7250 was -5.11%; with HaCat, 3.09%; in the test on KB-3-1, 4.14%.
For `Cc1cccc(C#Cc2cc(F)cc(C#N)c2)n1`, in that order: -2.01%, -1.48% and 2.45%.
For `CCn1c(N)c(C(=O)NC)c(=O)c2ccc(C#CC(C)(O)COC)nc21` (configuration not stated), in that order: -33.6%, -27.4% and 1.64%.
In the case of `CO[C@@H]1[C@H](O)CCC2(CO2)[C@H]1[C@@]1(C)O[C@@H]1CC=C(C)C` (some centres not stated), the max response with CRL-7250 was -6.79%; with HaCat, -1.46%; in the test on NIH3T3, -13.7%. Moreover, the molecule was called inactive with KB-3-1.
As to `Nc1nc2c(ncn2C2OC3COP(=O)(O)OC3C2O)c(=O)[nH]1` (configuration not stated), the max response was -27.3% in the test with CRL-7250, -25.5% with HaCat and 9.92% in the test with KB-3-1.
For `Cc1ccc(N2CCN(CCC3NC(=O)c4ccccc43)CC2)cc1C` (configuration not stated), the max response with CRL-7250 was 4.52%; in the test with HaCat, -0.27%; in the test with KB-3-1 it was -2.29%; with NIH3T3 it was 0.934%.
With `CN(C)[C@@H]1CCc2[nH]c3ccc(NC(=O)c4ccc(F)cc4)cc3c2C1`, the values for the max response with CRL-7250, in the test on HaCat and in the test on KB-3-1 were -12.5%, -11.8% and 1.75%, respectively.
For the molecule `COc1ccc(-c2c(C)nn3c(NCCN4CCOCC4)cc(C)nc23)cc1OC`, the max response with CRL-7250 is -19%; with HaCat it was -11.4%. Moreover, the molecule was classed as inactive in the test on KB-3-1.
`COc1cccc(CN(C(=O)CC(C)(C)C)[C@H]2C[C@H](C(=O)N3CCNCC3)N(Cc3ccc4c(c3)OCO4)C2)c1`: the molecule was called inactive in the test on CRL-7250 and in the test on KB-3-1. Also, in the test with HaCat, the max response is -6.86%.
With `COc1ccc(CCc2nc3cc(-c4c(C)noc4C)ccc3n2CC(C)N2CCOCC2)cc1Cl` (configuration not stated), the max response in the test with CRL-7250 is -13.4%; in the test on HaCat, -1.2%; with KB-3-1, 0.0649%; in the test with NIH3T3, -17.1%.
In the case of `Cc1nc(N2CCN(C(=O)c3ccco3)CC2)c2c3c(sc2n1)CCCC3`, the max response was -5.8% with CRL-7250, 1.01% in the test on HaCat, -12.8% in the test on KB-3-1 and 1.1% with NIH3T3.
For `O=C(NCCN1CCC(n2c(=O)[nH]c3ccccc32)CC1)c1ccc2ccccc2c1`, the max response was 1.03% in the test on CRL-7250, -42.4% in the test on HaCat and -2.44% in the test on KB-3-1.
In the case of `CC(O)(C(=O)C1CC1(CO)COC1OC(CO)C(O)C(O)C1O)C1C(O)CC2C3CC=C4CC(O)CC(O)C4(C)C3C(O)CC21C` (configuration not stated), the results for the Potency in the test with CRL-7250, in the test with HaCat and in the test with KB-3-1 were 0.432 µM (active), 1.72 µM (active) and 0.769 µM (active), respectively. For the same molecule, in the test on NIH3T3, the max response was 0.504%.
As to `CN(C)C(=O)Nc1cc(-c2ccccc2)ccc1N(C)C`, the results for the max response in the test with CRL-7250, in the test with HaCat and with KB-3-1 were -26.2%, -16% and -8.42%, respectively.
As for `Cn1nc(C(C)(C)C)cc1C(=O)N[C@@H](Cc1cccc(Cl)c1)C(=O)NCC#N`, the outcome with CRL-7250 and in the test with NIH3T3 was inactive. The max response was -0.262% with HaCat and 0.545% with KB-3-1.
On to `Fc1ccc(-c2nc(-c3c(F)cccc3F)[nH]c2-c2ccncc2)cc1`, for which the max response is -5.53% with CRL-7250, -17.9% with HaCat and 3.89% in the test on KB-3-1.
As to `COc1ccc2cc3c(NC(=O)c4ccco4)nn(C)c3nc2c1`, the max response in the test with CRL-7250 is -20.9%; in the test on HaCat, -26.7%. In addition, the Potency in the test on KB-3-1 was 13 µM (active).
Consider `CC(=O)N[C@H]1[C@H](O[C@H]2CC[C@@]3(C)C(CC[C@]4(C)C3CC=C3C5CC(C)(C)CC[C@]5(C(=O)O)C(O)C[C@]34C)C2(C)C)O[C@H](CO[C@@H]2O[C@H](C)[C@H](O)[C@H](O)[C@H]2O[C@@H]2OC[C@@H](O)[C@H](O)[C@H]2O)[C@@H](O)[C@@H]1O` (some centres not stated), for which the max response in the test with CRL-7250 was -3.47%; with HaCat, -18.2%; with KB-3-1, 3.32%.
Consider `CC(C)c1ccc(NC(=O)Cn2cnc3c2c(=O)n(C)c(=O)n3C)cc1`, for which the result in the test on CRL-7250 was inactive. Besides, the max response with HaCat was -14.6%; in the test on KB-3-1, 2.05%; in the test with NIH3T3, -6.55%.
Turning to `C=C1/C(=C/C=C2\CCC[C@]3(C)[C@@H]([C@H](C)/C=C/[C@H](O)C4CC4)CC[C@@H]23)C[C@@H](O)C[C@@H]1O`, the results for the max response with CRL-7250, with HaCat and in the test with KB-3-1 were -7.4%, -5.44% and 7.77%, respectively.

(Values after PubChem BioAssay (NCATS).)
